In PubChem BioAssay (NCATS) one finds Potency data, which are given here for 19 compounds.

Inconclusive results are not listed. Active and inactive are the calls of the source. The call rests on the fitted dose curve; in most records, active means well fitted curve in the direction sought with a large enough effect; inconclusive means small, poorly fitted or top-dose-only effect, or another doubt; inactive means no such curve, though single readings can be large; an effect the other way counts as inactive or inconclusive.

The nature of test [1]: qHTS of pediatric cancer cell lines to identify multiple opportunities for drug repurposing: Primary screen for RD cells (AID 1347104). Further: nearly all actives have a fitted effect of over 55% in size. Further: potency means the concentration at half of the fitted maximal effect. In short, it runs like this:
(§1)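 Cells plated at 500-1,000/well in growth medium, compounds added after 5 h. MIPE tested at 11 points (from 0.78 nM), NPC at 8 points (from 0.59 nM). CellTiter-Glo luminescence after 48 h; concentration-response curves from primary screen.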

Test [2] in a line: qHTS of pediatric cancer cell lines to identify multiple opportunities for drug repurposing: Primary screen for MG 63 (6-TG R) cells (AID 1347105). Further: nearly all actives have a fitted effect of over 50% in size. Further: potency means the concentration at half of the fitted maximal effect. In short, it runs like this: as §1
The nature of test [3]: qHTS of pediatric cancer cell lines to identify multiple opportunities for drug repurposing: Primary screen for control Hh wild type fibroblast cells (AID 1347106). Further: nearly all actives have a fitted effect of over 55% in size. Further: potency means the concentration at half of the fitted maximal effect. The procedure, abridged: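 Viability after 48 h compound treatment at 37C, 500-1,000 cells/well, read as ATP luminescence with CellTiter-Glo. Primary screens used 11-point (MIPE, 0.78 nM-46 µM) or 8-point (NPC, 0.59 nM-46 µM) final concentrations; follow-up screens used 11-point dilutions.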

Test [4] can be described thus: qHTS of pediatric cancer cell lines to identify multiple opportunities for drug repurposing: Primary screen for Rh41 cells (AID 1347108). Further: nearly all actives have a fitted effect of over 70% in size. Further: potency means the concentration at half of the fitted maximal effect. The procedure, abridged: as §1
The nature of test [5]: qHTS of pediatric cancer cell lines to identify multiple opportunities for drug repurposing: Primary screen for OHS-50 cells (AID 1347103). Further: nearly all actives have a fitted effect of over 40% in size. Further: potency means the concentration at half of the fitted maximal effect. In short, it runs like this: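 Cells (500-1,000/well) rested 5 h, then received compounds for 48 h; metabolically active cells were measured by CellTiter-Glo luminescence. Final concentrations spanned up to 46 µM (MIPE, 11-point) or 0.59 nM-46 µM (NPC, 8-point) in primary screens, 11-point in follow-ups.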

Test [6] can be described thus: qHTS of pediatric cancer cell lines to identify multiple opportunities for drug repurposing: Primary screen for Rh30 cells (AID 1347107). Further: series mostly up to about 46 µM; nearly all actives have a fitted effect of over 75% in size. In short, it runs like this: (§2)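 Cells (500-1,000/well) in growth media were settled 5 h at 37 degrees C, then given compounds for 48 h. Viability was read as CellTiter-Glo luminescence. Primary runs used MIPE at 11 points (0.78 nM-46 µM) and NPC at 8 points (0.59 nM-46 µM); follow-ups used 11 points.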

Test [7] is described as follows: qHTS of pediatric cancer cell lines to identify multiple opportunities for drug repurposing: Confirmatory screen for NB1643 cells (AID 1347109). Further: nearly all actives have a fitted effect of over 45% in size. Further: potency means the concentration at half of the fitted maximal effect. In short, it runs like this: as §2
A short description of test [8]: qHTS of pediatric cancer cell lines to identify multiple opportunities for drug repurposing: Confirmatory screen for A673 cells (AID 1347110).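 Further: cells exposed to compound for 48 h before the viability read; nearly all actives have a fitted effect of over 65% in size.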 In short, it runs like this:
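qHTS titration format: primary MIPE 0.78 nM-46 µM (11 pts), NPC 0.59 nM-46 µM; confirmation 11 pts. 48 h, CTG luminescence.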

The nature of test [9]: qHTS of pediatric cancer cell lines to identify multiple opportunities for drug repurposing: Confirmatory screen for LAN-5 cells (AID 1347113). Further: nearly all actives have a fitted effect of over 65% in size. The procedure, abridged: as §2
Test [10] can be described thus: qHTS of pediatric cancer cell lines to identify multiple opportunities for drug repurposing: Confirmatory screen for SJ-GBM2 cells (AID 1347116). Further: nearly all actives have a fitted effect of over 60% in size. In short, it runs like this: (§3)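 Viability measured as metabolically active cells via CellTiter-Glo luminescence following 48 hours of compound exposure, 11-point dilutions in confirmatory testing. 500-1,000 cells/well plated 5 hours before dosing; controls were DMSO and 2.3 µM bortezomib.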

A short description of test [11]: qHTS of pediatric cancer cell lines to identify multiple opportunities for drug repurposing: Confirmatory screen for control Hh wild type fibroblast cells (AID 1347121). Further: nearly all actives have a fitted effect of over 70% in size. In short, it runs like this:
as §2

The nature of test [12]: qHTS of pediatric cancer cell lines to identify multiple opportunities for drug repurposing: Confirmatory screen for U-2 OS cells (AID 1347122). Further: nearly all actives have a fitted effect of over 65% in size. Further: potency means the concentration at half of the fitted maximal effect. In short, it runs like this:
as §2

The nature of test [13]: qHTS of pediatric cancer cell lines to identify multiple opportunities for drug repurposing: Confirmatory screen for BT-12 cells (AID 1347112). Further: nearly all actives have a fitted effect of over 55% in size. In short, it runs like this: as §2
A short description of test [14]: qHTS of pediatric cancer cell lines to identify multiple opportunities for drug repurposing: Confirmatory screen for DAOY cells (AID 1347114). Further: potency means the concentration at half of the fitted maximal effect; nearly all actives have a fitted effect of over 65% in size. The procedure, abridged:
as §3

Test [15] in a line: qHTS of pediatric cancer cell lines to identify multiple opportunities for drug repurposing: Confirmatory screen for BT-37 cells (AID 1347117). Further: nearly all actives have a fitted effect of over 55% in size. Further: potency means the concentration at half of the fitted maximal effect. In short, it runs like this: as §2
Test [16] is described as follows: qHTS of pediatric cancer cell lines to identify multiple opportunities for drug repurposing: Primary screen for Rh18 cells (AID 1347102). Further: nearly all actives have a fitted effect of over 65% in size. The procedure, abridged: as §2
Test [17] is described as follows: qHTS of pediatric cancer cell lines to identify multiple opportunities for drug repurposing: Confirmatory screen for SK-N-MC cells (AID 1347111).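 Further: potency means the concentration at half of the fitted maximal effect; cells exposed to compound for 48 h before the readout; nearly all actives have a fitted effect of over 70% in size.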 The procedure, abridged: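 Metabolically active cells were quantified by ATP-dependent luminescence (CellTiter-Glo, 15 min at room temperature) following 48 h treatment. Cells had been plated at 500-1,000 per well and settled for 5 h beforehand.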

As for `c1ccc2c(Cc3c[nH]c4ccccc34)c[nH]c2c1`, the Potency is 14.8 µM (active) in test [1], 5.9 µM (active) in test [2], 4.69 µM (active) in test [3] and 14.8 µM (active) in test [4].
Consider `COc1ccc2cc(-c3nc(-c4ccc(S(C)=O)cc4)[nH]c3-c3ccncc3)ccc2c1` (stereo not given), for which the Potency result in [5], in [1], in test [2], in test [3] and in test [6] was “inactive” in each case.
For `O=C(Nc1cccc(Br)c1)c1cccc(S(=O)(=O)N2CCCCCC2)c1`, the Potency in [5] was 19.3 µM (active). Also, the Potency entry in test [7], in [8], in test [9], in test [10], in test [11] and in test [12] was “inactive” each time.
Consider `CC(=O)OC1C(C)OC(Oc2c(-c3ccc(O)cc3)oc3cc(O)cc(O)c3c2=O)C(O)C1OC(C)=O` (stereo not given), for which the Potency entry in test [2] and in [3] was “inactive” each time.
As to `O=c1c(-c2ccc(O)cc2)coc2cc(OC3O[C@H](CO)[C@H](O)[C@H](O)[C@H]3O)cc(O)c12` (stereo not given in full), the Potency entry in test [5] and in test [2] was “inactive” each time. The Potency was 6.62 µM (active) in test [1] and 8.33 µM (active) in [4].
With `NC(=O)NN=Cc1ccc([N+](=O)[O-])o1`, the Potency result in test [5], in [1], in test [2], in test [3], in test [6] and in test [4] was “inactive” in each case.
For the compound `CC[C@H]1OC(=O)[C@H](C)C(=O)[C@H](C)[C@@H](O[C@H]2O[C@H](C)C[C@H](N(C)C)[C@@H]2O)[C@](C)(OC)C[C@@H](C)C(=O)[C@H](C)[C@H]2N(CCCCn3cnc(-c4cccnc4)c3)C(=O)O[C@]12C`, the Potency entry in [5] was “inactive”.
Consider `COc1ccc(-c2oc3c(CC=C(C)C)c(OC4O[C@H](CO)[C@@H](O)[C@H](O)[C@@H]4O)cc(O)c3c(=O)c2OC2O[C@@H](C)[C@H](O)[C@@H](O)[C@@H]2O)cc1` (stereo not given in full), for which, in test [5], the Potency was 21.7 µM (active). For the same compound, in test [3], the Potency entry is “inactive”.
Take `Cc1c(O)cccc1C(=O)N[C@@H](CSc1ccccc1)[C@H](O)CN1C[C@H]2CCCC[C@@H]2C[C@@H]1C(=O)NC(C)(C)C`: the Potency in [5] is 24.3 µM (active); in test [1] it was 26.4 µM (active); in [2], 18.7 µM (active). For the same compound, the Potency entry in test [3] was “inactive”.
As for `O=C1NC(=O)C(=Cc2ccc3c(c2)OC(F)(F)O3)S1`, the Potency entry in test [3], in test [7], in test [13], in test [9], in test [10] and in test [15] was “inactive” in each case. Moreover, the Potency entry in test [11] is “inactive”. In addition, the Potency in test [14] is 26.1 µM (active).
With `Clc1ccc(Cn2c(CN3CCCC3)nc3ccccc32)cc1`, the Potency result in test [1], in test [2], in test [3] and in test [6] was “inactive” each time.
With `O=C1NC(=O)C(=Cc2ccc(-c3ccc(F)cc3)o2)S1`, the Potency result in test [16] and in test [3] was “inactive” in each case.
Consider `COc1ccc2c(Oc3ccc(NC(=O)c4c(C)n(CC(C)(C)O)n(-c5ccccc5)c4=O)nc3)ccnc2c1`, for which, in [5], the Potency is 5.44 µM (active). For the same compound, the Potency entry in test [1], in test [2], in test [3] and in test [6] was “inactive” throughout.
For the compound `CCCCCNC(=O)N1CCC(CN(Cc2ccc(Cl)cc2)Cc2ccc([N+](=O)[O-])s2)C1` (stereo not given), the figures for the Potency in test [5] and in [1] were 24.3 µM (active) and 29.6 µM (active), respectively. Also, the Potency entry in [3] is “inactive”.
Regarding `Cc1cc(OCCCc2c(C(=O)O)n(Cc3cccnc3)c3c(-c4c(COc5ccc(N6CCN([S+](C)(=O)[O-])CC6)cc5)nn(C)c4C)cccc23)cc(C)c1Cl`, the Potency in test [1] was 29.6 µM (active); in [2], 29.6 µM (active); in test [7], 16.5 µM (active); in [17], 20.8 µM (active); in [15], 18.5 µM (active); in [12] it was 2.61 µM (active). Besides, the Potency result in [3] is “inactive”.
On to `O=C1NC(=O)C(=Cc2ccc3nccnc3c2)S1`, for which the Potency in test [5] was 4.21 µM (active); in test [2] it was 5.12 µM (active). Further, the Potency entry in [3] and in test [4] was “inactive” throughout.
As for `O=C(Nc1ccccc1Br)N[C@@H]1CCN(c2ccc(C(F)(F)F)cn2)C1`, the Potency entry in test [16] and in test [3] was “inactive” throughout.
For `COc1cc2ncnc(-n3nc(-c4ccccn4)nc3N)c2cc1OC`, the Potency in test [5] is 2.17 µM (active). For the same compound, the Potency entry in test [2] was “inactive”.
With `C=CCc1ccc(O)c(-c2ccc(O)c(CC=C)c2)c1`, the Potency is 24.3 µM (active) in [5] and 18.7 µM (active) in test [2]. Besides, in test [3], the Potency result is “inactive”.
